Assay [1] in a line: BSK_CASM3C_SRB: Viability Assessment in the BioMAP Diversity Plus: CASM3C Assay (AID 2283050).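 Note: cells exposed to compound for 24 h.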 To be noted: primary human coronary artery smooth muscle cells.
Read-out in assay [2]: Thrombomodulin, THBD (gene 7056)
The assay is described as follows: BSK_CASM3C_Thrombomodulin: BioMAP Diversity Plus: CASM3C Assay for Thrombomodulin Biomarker Activity (AID 2283051).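 Note: thrombomodulin protein level measured by ELISA 24 h after dosing.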 To be noted: primary human coronary artery smooth muscle cells; actives raise or lower the signal.

Read-out in assay [3]: Tissue Factor, F3 (gene 2152)
Description: BSK_CASM3C_TissueFactor: BioMAP Diversity Plus: CASM3C Assay for Tissue Factor Biomarker Activity (AID 2283052).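 Note: cell surface tissue factor protein level read by ELISA.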 To be noted: primary human coronary artery smooth muscle cells; actives raise or lower the signal.

Read-out in assay [4]: Interferon-gamma inducible Protein 10 (IP10), CXCL10 (gene 3627)
Description: BSK_hDFCGF_IP10: BioMAP Diversity Plus: hDFCGF Assay for Interferon-gamma inducible Protein 10 (IP10) Biomarker Activity (AID 2283053). The note with it: primary human foreskin fibroblasts; actives raise or lower the signal. In a few lines:
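Primary foreskin fibroblasts, human; 24 h compound exposure; IP-10 by ELISA; bidirectional fit vs DMSO.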

Read-out in assay [5]: Urokinase-type plasminogen activator receptor (uPAR), PLAUR (gene 5329)
Description: BSK_CASM3C_uPAR: BioMAP Diversity Plus: CASM3C Assay for Urokinase-type plasminogen activator receptor (uPAR) Biomarker Activity (AID 2283054).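 Note: cell-surface uPAR protein level quantified by ELISA.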 To be noted: primary human coronary artery smooth muscle cells; actives raise or lower the signal.

Read-out in assay [6]: Vascular cell adhesion molecule 1 (VCAM1), VCAM1 (gene 7412)
Description: BSK_CASM3C_VCAM1: BioMAP Diversity Plus: CASM3C Assay for Vascular cell adhesion molecule 1 (VCAM1) Biomarker Activity (AID 2283055).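 Note: VCAM-1 protein level quantified by ELISA on the cells.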 To be noted: primary human coronary artery smooth muscle cells; actives raise or lower the signal.

Read-out in assay [7]: Collagen III, COL3A1 (gene 1281)
Description: BSK_hDFCGF_CollagenIII: BioMAP Diversity Plus: hDFCGF Assay for Collagen III Biomarker Activity (AID 2283056). To be noted: primary human foreskin fibroblasts; actives raise or lower the signal. In a few lines: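 Cells: human foreskin fibroblasts, primary. Dosing followed by 24 h incubation, then ELISA for collagen III. Both increases and decreases scored relative to DMSO.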

Read-out in assay [8]: Epidermal growth factor receptor (EGFR), EGFR (gene 1956)
The assay is described as follows: BSK_hDFCGF_EGFR: BioMAP Diversity Plus: hDFCGF Assay for Epidermal growth factor receptor (EGFR) Biomarker Activity (AID 2283057). To be noted: primary human foreskin fibroblasts; actives raise or lower the signal. The method in brief:
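hDFCGF system, primary human foreskin fibroblasts; compound 24 h; EGFR measured by ELISA; DMSO = negative control/baseline; bidirectional fitting.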

Read-out in assay [9]: Interleukin-8 (IL8), CXCL8 (gene 3576)
Description: BSK_hDFCGF_IL8: BioMAP Diversity Plus: hDFCGF Assay for Interleukin-8 (IL8) Biomarker Activity (AID 2283058). To be noted: primary human foreskin fibroblasts; actives raise or lower the signal. In a few lines: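 IL-8 levels from compound-treated primary human fibroblasts were read by ELISA at 24 h, with DMSO serving as baseline for bidirectional fitting.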

The nature of assay [10]: BSK_hDFCGF_Proliferation: Cell Proliferation Assessment in the BioMAP Diversity Plus: hDFCGF Assay (AID 2283059).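 Note: curves fitted for both rise and fall of signal versus DMSO baseline.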 To be noted: primary human foreskin fibroblasts. In a few lines: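 Steps: dose primary human dermal fibroblasts (foreskin); […] fix in 10% TCA; stain with 0.1% SRB; read 560 nm; fit gain or loss of signal against DMSO.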
Read-out in assay [11]: Macrophage colony-stimulating factor (MCSF), CSF1 (gene 1435)
Description: BSK_hDFCGF_MCSF: BioMAP Diversity Plus: hDFCGF Assay for Macrophage colony-stimulating factor (MCSF) Biomarker Activity (AID 2283060). The note with it: primary human foreskin fibroblasts; actives raise or lower the signal. The method in brief: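 M-CSF levels, determined by ELISA, are taken at 24 h after dosing human skin fibroblasts. Responses in either direction are fitted with DMSO serving as the baseline.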

A short description of assay [12]: BSK_hDFCGF_SRB: Viability Assessment in the BioMAP Diversity Plus: hDFCGF Assay (AID 2283061).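 Note: cells exposed to compound for 24 h before the read.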 The note with it: primary human foreskin fibroblasts. In a few lines: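 Cells were dosed with test chemical, cultured 24 h, fixed with 10% TCA, then stained with 0.1% SRB and read at 560 nm. The fibroblasts were human foreskin primary cells, and DMSO served as baseline.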

Read-out in assay [13]: TIMP metallopeptidase inhibitor 1 (TIMP1), TIMP1 (gene 7076)
The assay is described as follows: BSK_hDFCGF_TIMP1: BioMAP Diversity Plus: hDFCGF Assay for TIMP metallopeptidase inhibitor 1 (TIMP1) Biomarker Activity (AID 2283062). To be noted: primary human foreskin fibroblasts; actives raise or lower the signal. In a few lines: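 Fibroblasts from human foreskin are treated with test chemical and harvested at 24 h. TIMP-1 is quantified by ELISA, and gain or loss of signal is scored against DMSO.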

Read-out in assay [14]: Monokine induced gamma interferon (MIG), CXCL9 (gene 4283)
Description: BSK_hDFCGF_MIG: BioMAP Diversity Plus: hDFCGF Assay for Monokine induced gamma interferon (MIG) Biomarker Activity (AID 2283063). The note with it: primary human foreskin fibroblasts; actives raise or lower the signal. The method in brief:
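MIG signal, determined by ELISA, reflects 24 h chemical exposure of human skin primary fibroblasts. DMSO serves as negative control and baseline.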

Read-out in assay [15]: Matrix Metallopeptidase 1 (MMP1), MMP1 (gene 4312)
Description: BSK_hDFCGF_MMP1: BioMAP Diversity Plus: hDFCGF Assay for Matrix Metallopeptidase 1 (MMP1) Biomarker Activity (AID 2283064). To be noted: primary human foreskin fibroblasts; actives raise or lower the signal. In a few lines: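 Primary human foreskin fibroblasts exposed to chemicals for 24 h; MMP1 measured by ELISA. Cytotoxicity tracked by SRB staining in parallel cultures; bidirectional fit relative to DMSO.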

Read-out in assay [16]: Vascular cell adhesion molecule 1 (VCAM1), VCAM1 (gene 7412)
Description: BSK_hDFCGF_VCAM1: BioMAP Diversity Plus: hDFCGF Assay for Vascular cell adhesion molecule 1 (VCAM1) Biomarker Activity (AID 2283065).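 For AC50: VCAM-1 protein level quantified by ELISA after 24 h chemical exposure.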 The note with it: primary human foreskin fibroblasts; actives raise or lower the signal. The method in brief:
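Cells are dosed, cultured for 24 h, then VCAM-1 is quantified by ELISA; signal increases and decreases are both fitted relative to DMSO.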

Read-out in assay [17]: Interferon-gamma inducible Protein 10 (IP10), CXCL10 (gene 3627)
The assay is described as follows: BSK_KF3CT_IP10: BioMAP Diversity Plus: KF3CT Assay for Interferon-gamma inducible Protein 10 (IP10) Biomarker Activity (AID 2283068). To be noted: primary human keratinocytes with fibroblasts; actives raise or lower the signal. In a few lines: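 KF3CT co-culture (keratinocytes + foreskin fibroblasts), 24 h compound, IP-10 by ELISA; bidirectional fit vs DMSO baseline.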

Assay [18] can be described thus: BSK_KF3CT_SRB: Viability Assessment in the BioMAP Diversity Plus: KF3CT Assay (AID 2283069).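 Note: total protein by sulforhodamine B staining as a cytotoxicity measure; fitted for both signal gain and loss against DMSO baseline.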 The note with it: primary human keratinocytes with fibroblasts. In a few lines: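 Human keratinocyte and foreskin fibroblast co-culture exposed to chemical for 24 h. Total protein measured in parallel cultures by 0.1% sulforhodamine B staining after 10% TCA fixation, read at 560 nm; bidirectional fit relative to DMSO.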

Read-out in assay [19]: Plasminogen activator inhibitor-1 (PAI1), SERPINE1 (gene 5054)
The assay is described as follows: BSK_hDFCGF_PAI1: BioMAP Diversity Plus: hDFCGF Assay for Plasminogen activator inhibitor-1 (PAI1) Biomarker Activity (AID 2283066). The note with it: primary human foreskin fibroblasts; actives raise or lower the signal. In a few lines:
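Primary dermal fibroblasts (human foreskin), hDFCGF system; compound 24 h; PAI-1 by ELISA; bidirectional fit vs DMSO control.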

Read-out in assay [20]: Intercellular Adhesion Molecule 1 (ICAM1), ICAM1 (gene 3383)
Description: BSK_KF3CT_ICAM1: BioMAP Diversity Plus: KF3CT Assay for Intercellular Adhesion Molecule 1 (ICAM1) Biomarker Activity (AID 2283067). The note with it: primary human keratinocytes with fibroblasts; actives raise or lower the signal. In a few lines: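 Dose the keratinocyte/fibroblast co-culture, wait 24 h, measure ICAM-1 by ELISA, then fit increases or decreases against DMSO. Cytotoxicity is checked in parallel cultures by SRB total-protein staining.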

As a reminder, the AC50 is the concentration at which the activity in the assay is half-maximal.

SMILES strings stand for the structures. Active and inactive are the calls of the source. Rule for the calls: active = hit-call score of the fitted dose curve at least 0.9, where 1 is the maximum; inactive = score below 0.9.

As to `CC1(c2ccc(Oc3ccccc3)cc2)OC(=O)N(Nc2ccccc2)C1=O` (configuration not stated), the outcome in [1], in [2], in [3], in [4], in assay [7] and in [8] was inactive. For the same compound, the result in assay [9], in assay [10], in [11], in assay [12], in assay [13] and in [14] was inactive. The result in assay [15], in [16], in assay [17] and in assay [18] was inactive. For the same compound, the AC50 in assay [5] was 5.52 µM (active); in assay [6], 18 µM (active).
With `CCOCN(C(=O)CCl)c1c(C)cccc1CC`, the result in [1], in [3], in [5], in [8], in assay [9] and in assay [12] was inactive. Also, the result in assay [13] and in [18] was inactive. Besides, the AC50 is 16.8 µM (active) in [2]; 20 µM (active) in assay [4]; 20 µM (active) in assay [6]; 8.23 µM (active) in assay [7]; 14.5 µM (active) in [10]; 9.55 µM (active) in assay [11]. The AC50 was 22.8 µM (active) in [14], 5.13 µM (active) in assay [15], 3.54 µM (active) in assay [16] and 23.6 µM (active) in [17].
Turning to `CCCN(CCC)c1c([N+](=O)[O-])cc(C(F)(F)F)cc1[N+](=O)[O-]`, the result in [1], in assay [2], in assay [3], in assay [5], in assay [6] and in [7] was inactive. Moreover, the outcome in assay [8], in [9], in assay [13], in [14], in assay [20] and in assay [18] was inactive. Besides, the AC50 was 29.6 µM (active) in [10]; 28.6 µM (active) in assay [11]; 30.9 µM (active) in [12]; 4.1 µM (active) in assay [15]; 7.77 µM (active) in assay [16]; 29.4 µM (active) in assay [19]. Besides, in assay [17], the AC50 was 28.8 µM (active).
`CNC(=O)/C=C(\C)OP(=O)(OC)OC`: the result in assay [1], in assay [2], in assay [3], in [5], in assay [6] and in [7] was inactive. Moreover, the result in [8], in assay [9], in [10], in assay [11], in assay [12] and in [13] was inactive. In addition, the result in [14], in assay [15], in [16], in assay [19], in [17] and in assay [18] was inactive.
Turning to `C[C@H]1[C@H](c2ccc(Cl)cc2)SC(=O)N1C(=O)NC1CCCCC1`, the result in [1], in assay [3], in assay [5], in assay [6], in [8] and in [9] was inactive. In addition, the result in assay [13], in assay [14], in assay [16], in assay [17] and in [18] was inactive. Besides, the AC50 in assay [2] is 14.9 µM (active); in assay [7], 5.46 µM (active); in [10], 9.3 µM (active); in [11] it was 9.15 µM (active); in [12] it was 8.97 µM (active); in assay [15] it was 5.43 µM (active).
As for `CNC(=O)CSP(=S)(OC)OC`, the result in assay [1], in assay [2], in assay [3], in [5], in [6] and in assay [7] was inactive. Further, the result in [8], in [9], in assay [10], in [11], in assay [12] and in assay [13] was inactive. Also, the outcome in assay [14], in assay [15], in assay [16], in [17] and in assay [18] was inactive.

Values taken from PubChem BioAssay (EPA / NIEHS).
